Screens (PubChem)
Compounds with a hit are over-represented: about 12% of the library has one in this group of screens.
Sfp inh: inhibitors of Bacillus subtilis Sfp phosphopantetheinyl transferase. Q9F4F7. Biochemical Sfp PPTase activity, qHTS. Potency, µM, for the others: largest response in the series, negative = inhibition, usual class: inhibitors. hit rate 3.5% among 310,000. AID 1490;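 also: the enzyme is Sfp with the accession as filed and its product quenches rhodamine fluorescence; 0% = enzyme reaction without inhibitor and -100% = no enzyme wells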
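Buffer: 50 mM Hepes-Na pH 7.6, 10 mM MgCl2, 0.01% Nonidet P-40, 0.01% BSA. Enzyme 15 nM, pre-exposed to compound 15 min; substrates then added and fluorescence change tracked over 30 min.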
JMJD2A Tudor: JMJD2A Tudor domain (human) inhibition. O75164. AlphaScreen JMJD2A-Tudor / H3K4me3 peptide binding. Potency, µM (series often up to 114 µM), inactives show at the highest dose activity change, negative = inhibition, most hits filed as inhibitors. hit rate 4.4% among 390,000; also: % is scaled to controls: 0 for no effect and ±100 for the full control effect; nearly all actives have a fitted effect of over 50% in size
G9a inh: blocks human histone lysine methyltransferase G9a; Potency, µM (doses to about 102 µM), inactives show at the highest dose activity, negative = inhibition, hits mostly inhibitors; G9a H3K9 monomethylation, AlphaScreen, 2 h; Q96KQ7; hit rate 8.8% among 350,000; also: % is scaled to controls: 0 for no effect and ±100 for the full control effect; nearly all actives have a fitted effect of over 75% in size
Target sequence (Q96KQ7 913-1193 limits assumed): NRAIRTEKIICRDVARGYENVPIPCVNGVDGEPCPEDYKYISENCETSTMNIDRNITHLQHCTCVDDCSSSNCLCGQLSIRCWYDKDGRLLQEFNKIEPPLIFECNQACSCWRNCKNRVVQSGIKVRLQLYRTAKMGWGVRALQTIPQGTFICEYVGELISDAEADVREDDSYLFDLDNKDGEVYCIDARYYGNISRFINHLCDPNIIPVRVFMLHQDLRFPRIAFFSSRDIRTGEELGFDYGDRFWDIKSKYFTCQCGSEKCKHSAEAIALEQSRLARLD
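Chemiluminescent proximity detection of H3K9 monomethylation, read after 10 min bead incubation in the dark. Reaction: 20 nM G9a, 500 nM biotin-H3K9 peptide, 20 uM SAM cofactor, 2 h, room temperature, following 15 min enzyme-compound preincubation.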
BAZ2B inh: blocks human BAZ2B. AlphaScreen BAZ2B-H3K14Ac peptide displacement. Potency, µM (top dose mostly 114 µM), for the others: at the top dose activity change, negative = inhibition, usual class: inhibitors. hit rate 4.4% among 360,000. AID 504333; also: % is scaled to controls: 0 for no effect and ±100 for the full control effect; nearly all actives have a fitted effect of over 60% in size
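Protein-peptide AlphaScreen: BAZ2B 50 nM, b-H3K14Ac 50 nM, 1x PBS pH 7.4 + 0.01% Tween-20. Preincubation 30 min RT; cpd 30 min RT (top 110 uM); beads 20 min RT, light-protected.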
HP1b binding inh: HP1-beta chromodomain-methylated histone interaction inhibition. hit rate 0.56% among 390,000. AlphaScreen HP1-beta / biotin-H3K9me3 peptide binding. AID 540317. Potency, µM (series often up to 114 µM), for inactives: top-dose activity change, negative = inhibition, usual class: inhibitors; also: nearly all actives have a fitted effect of over 70% in size
Target sequence (P83916 whole entry, looked up): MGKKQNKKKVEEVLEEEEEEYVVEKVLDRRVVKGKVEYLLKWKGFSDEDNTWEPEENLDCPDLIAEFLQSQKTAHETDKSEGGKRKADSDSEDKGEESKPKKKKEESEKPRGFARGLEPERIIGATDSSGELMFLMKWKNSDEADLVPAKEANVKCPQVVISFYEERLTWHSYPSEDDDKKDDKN
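HP1-beta protein (50 nM final) preincubated 30 min at room temperature with biotinylated H3(1-18)K9me3 peptide (50 nM) in PBS pH 7.4, 0.01% Tween-20, then compound added for 30 min. AlphaScreen streptavidin donor/nickel chelate acceptor beads (10 ug/mL final), 30 min dark, luminescence read.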
* = called active by the depositor; ? = inconclusive; · = no result given; [ ] = dose if it differs, or a comment. Calls follow the shape of the dose curve; as a rule, active = well fitted curve in the direction sought with a large enough effect; inconclusive = small, poorly fitted or top-dose-only effect, or another doubt; inactive = no such curve, though single readings can be large; an effect the other way counts as inactive or inconclusive. Potency is read from the fitted curve at half-maximal effect.

SMILES	Sfp inh	JMJD2A Tudor	G9a inh	BAZ2B inh	HP1b binding inh
Cc1ccc(S(=O)(=O)N2CCCCC2)cc1NC(=O)C1CCC1	·	-11%	?	6%	12%
CCN1CCN(c2ccc(N=Cc3ccc(O)cc3O)cc2)CC1	-2%	?	·	32µM*	?
COc1ccc2sc(C)[n+](C)c2c1	45µM*	-2%	?	3%	73%
O=S(=O)(Cc1ccccc1)N=Nc1c(O)[nH]c2ccc(Br)cc12	-8%	22µM*	3.5µM*	-24%	?
CCCCc1n[nH]c(=S)n1Cc1ccccc1	9%	4µM*	?	-27%	8%
CC[N+]1(C)CC2CCC(C)(C1)C2(C)C (configuration not stated)	-12%	32µM*	?	-2%	-8%
O=C(Cc1nc2ccccc2[nH]1)c1ccc([N+](=O)[O-])cc1	16µM*	-27%	45µM*	-27%	18%
CCc1ccc(S(=O)(=O)NCc2cccnc2)cc1	7%	-16%	·	-8%	26%
Cc1ccc(C)c(C(=O)N2CCC(c3nc4c(nnn4Cc4ccccc4)c(=O)[nH]3)CC2)c1	·	-14%	-3%[59 µM]	0%	48%
CS(=O)(=O)c1ccc2nc(NC(=O)CN3CCN(Cc4ccccc4)CC3)sc2c1	10%	?	13µM*	-5%	17%
C=CCN(c1ccc(C(=O)Nc2ccc(NC(C)=O)cc2)cc1)S(C)(=O)=O	14%	14µM*	-25%	7%	-7%
Cn1c(=O)[nH]c(=O)c2c1nc(N/N=C/c1ccncc1)n2Cc1ccc(F)cc1	?	-32%	·	1%	42%
C[C@@H]([C@@H](O)c1ccccc1)N(C)C(=O)C(N)Cc1ccccc1 (some centres not stated)	2%	-16%	·	-1%	63%
CCCCN(C(=O)c1ccc(-c2ccc(Cl)cc2)o1)c1c(N)n(CCC)c(=O)[nH]c1=O	·	-9%	8.9µM*	3%	31%
CC(=O)Nc1cccc(C(=O)N/N=C/c2cccc(C)n2)c1	?	13µM*	-30%	47%	2%
CCc1c(C)[nH]c2ccc(OC)cc2c1=S	10µM*	-17%[11.4 µM]	4.5µM*	?	?
Cc1cccc(Nc2c([N+](=O)[O-])c(=O)n(C)c3ccccc23)c1	5%	50µM*	-14%[59 µM]	?	-9%
Cc1ccc(C2Nc3ccccc3-n3c(-c4ccccc4)c4c(=O)n(C)c(=O)n(C)c4c32)cc1 (configuration not stated)	·	-27%	?	-21%	24%
CN(C)CCN(C(=O)c1ccc(S(=O)(=O)N(C)c2ccccc2)cc1)c1nc2cc3c(cc2s1)OCCO3	1%	?	40µM*	?	-11%
O=[N+]([O-])c1cccc(COc2ccc(CN3CCCCC3)cc2)c1	·	-13%	·	·	23%
NC(=O)CC[C@H](NC(=O)c1ccc(F)cc1)C(=O)OCC(=O)NCc1ccc(F)cc1	23%	14µM*	-3%	0%	-9%
O=[n+]1c2c(n([O-])c3ccccc31)CCC2	-16%	-16%[57.1 µM]	-6%[59 µM]	-2%	42%
Cc1ccc(NC(=O)CSc2nnc(C3CC3)n2CC2CCCO2)cc1C (configuration not stated)	2%	-2%	18%	7%	21%
Cc1cccc(C2c3[nH]c4ccccc4c3CCN2Cc2cccn2-c2ncccn2)c1 (configuration not stated)	-25%	50µM*	·	32µM*	?
O=C(Nc1ccccc1C(=O)O)/C(=C/c1ccc([N+](=O)[O-])cc1)NC(=O)c1ccc(Br)o1	7.9µM*	-30%[57.1 µM]	45µM*	-25%	-3%
SMILES	Sfp inh	JMJD2A Tudor	G9a inh	BAZ2B inh	HP1b binding inh
N#Cc1ccc(C=NN2CCCCCC2)cc1	·	35µM*	·	·	?
CCOc1ccccc1C(=O)NCCc1cnc[nH]1	-8%	-13%	?	7%	33%
COC(=O)c1ccccc1NC(=O)c1cnc2sc(N3CCOCC3)nn2c1=O	·	-5%	20%[59 µM]	-30%	-8%
O=C(COC(=O)c1cccnc1Cl)NC1CCCCC1	·	-4%	·	·	29%
COc1ccc(C(=S)N2CCCC2)cc1Br	2%	1%	5%	2%	49%
CCN1CCN(CCCOc2ccccc2-c2ccccc2)CC1	?	22µM*	·	28µM*	-5%
O=C(/C(N=Nc1cccc([N+](=O)[O-])c1)=C(/O)c1ccc(Br)cc1)C(F)(F)F	12%	·	40µM*	25µM*	·
CCN(c1ccccc1)S(=O)(=O)c1cnc[nH]1	3%	-10%	0%[12.7 µM]	12%	23%
CCCN(CCC)C(=O)C1CCCN(S(=O)(=O)c2cc(Br)cc3c2N(C(=O)CC)CC3)C1 (configuration not stated)	·	-17%	-20%[59 µM]	-14%	0%
COc1ccc(Cl)cc1NC(=S)N(CCCN1CCOCC1)Cc1cn(C)c2ccccc12	13µM*	?	10µM*	?	?
O=C1CC(/C=C/c2ccccn2)=Nc2ccccc2N1	-35%	45µM*	45µM*	?	-15%
Cc1ccc(NCc2cccn2-c2nnc(N3CCC(C(=O)NC(C)C)CC3)s2)cc1	·	-33%	10%[59 µM]	8%	6%
O=S1(=O)Nc2c(cc(Cl)c3ccc(Cl)nc23)-c2ccccc21	·	40µM*	·	·	?
CCOC(=O)C1CCN(S(=O)(=O)c2c(Cl)ccc3nonc23)CC1	-17%	·	50µM*	-17%	·
CN(C)c1ccnc2c[cH-]cc12.[Fe].c1ccc(-[c-]2[c-](-c3ccccc3)[c-](-c3ccccc3)[c-](-c3ccccc3)[c-]2-c2ccccc2)cc1 (configuration not stated)	-24%	4µM*	?	1.6µM*	3.2µM*
O=C(Nc1ccc(N2CCCC2)cc1)c1ccc(Br)cc1	-15%	-31%	·	?	12%
COCCCNC(=O)CC1Oc2ccccc2NC1=O (configuration not stated)	21%	-1%	-2%[59 µM]	-4%	70%
c1ccc2c(c1)Nc1nccnc1S2	-89%	45µM*	?	-1%	-23%
O=C1c2cccnc2C(=O)N1Cc1ccccc1	12%	-16%	0%[59 µM]	13%	45%
CC1(C)CC2(C)OC(=N)C1(C#N)C2(C#N)C#N (configuration not stated)	-5%	-3%	56µM*	-5%	34%
CC(=O)N1CCN(CCN=CC2=C(O)CC(c3cccs3)CC2=O)CC1 (configuration not stated)	-1%	-1%	50µM*	9%	40%
Cc1ccc(C(=O)CSC2=NC(N)=C(C#N)C3(CCCCC3)C2C(N)=O)cc1 (configuration not stated)	45µM*	?	40µM*	-35%	?
CCOc1ccccc1N(C)C(=O)C1CCCN(c2ncnc3c2nc2n3CCCCC2)C1 (configuration not stated)	·	-5%	-2%[59 µM]	3%	34%
CCOc1cc(C(=O)NCc2ccc(-c3nc4ccccc4o3)cc2)cc(OCC)c1OCC	1%	-3%	28µM*	1%	14%
C=C(C)CSc1nc2sc3c(c2c(=O)n1C1CCCCC1)CCN(C)C3	-27%	?	·	?	17%
Cc1cc(NC(=O)COC(=O)c2cccc(S(=O)(=O)N(C)C3CCCCC3)c2)no1	19%	-14%	-4%[12.7 µM]	-19%	19%
O=C(O)Cn1c2c(c3ccccc31)CSc1ccc(Cl)cc1-2	20µM*	?	?	?	-18%
